Source: PubChem BioAssay AID1508609 (The Scripps Research Institute Molecular Screening Center, 2020)
The whole screen tested about 6,700 compounds, of which fewer than 10 were called active.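 The calls were made as follows: active = mean percent activation across replicates above the confirmation screen cutoff of 4.91%; inactive = the rest.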 These entries were drawn from the full list.

molecular target: G-protein coupled receptor 151 (Homo sapiens) (UniProt Q8TDV0); test: GPR151 agonism via beta-arrestin recruitment – cell-based, PathHunter beta-arrestin, luminescence, confirmation (AID 1508609); conditions: GPR151 PathHunter beta-arrestin cells, 90 min, at 11.2 µM, stronger effect = higher value, % of EA-reagent control over plate median
Sequence (Q8TDV0 whole entry, looked up): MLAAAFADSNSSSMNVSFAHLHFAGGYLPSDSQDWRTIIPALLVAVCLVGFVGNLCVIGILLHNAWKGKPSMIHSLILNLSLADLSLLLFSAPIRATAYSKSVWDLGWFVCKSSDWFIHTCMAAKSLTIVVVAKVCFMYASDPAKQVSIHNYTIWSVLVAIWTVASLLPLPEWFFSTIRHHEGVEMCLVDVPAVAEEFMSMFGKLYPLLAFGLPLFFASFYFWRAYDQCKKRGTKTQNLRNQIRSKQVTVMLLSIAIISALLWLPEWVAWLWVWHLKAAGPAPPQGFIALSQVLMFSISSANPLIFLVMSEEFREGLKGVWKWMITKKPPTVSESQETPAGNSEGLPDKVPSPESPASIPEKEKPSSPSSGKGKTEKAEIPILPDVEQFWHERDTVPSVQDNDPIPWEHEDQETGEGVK

activation, inactive:
CC(=O)NC(CC(=O)O)c1ccc(F)cc1 (stereo unspecified) 0.27%
CC(=O)c1c(C)[nH]c(C(=O)N2CCN(c3ccc(Cl)cc3)CC2)c1C -0.42%
CC(=O)Oc1cccc(N2C(=O)C3C4c5ccccc5C(C)(c5ccccc54)C3C2=O)c1 (stereo unspecified) -0.54%
O=C(CC1C(=O)NCCN1Cc1ccc2ccccc2c1)NCCCn1cccn1 (stereo unspecified) 0.42%
CC(=O)Oc1cc2c(C(=O)NCCN3CCOCC3)c(C)oc2c2ccccc12 -0.37%
CCOc1ccc(NC(=O)COc2cccc(C)c2C)cc1 0.66%
Cc1cc2c(cc1S(=O)(=O)CCC(=O)Nc1ccccc1Cl)OCC(=O)N2 0.39%
O=C(CC12CC3CC(CC(C3)C1)C2)Nc1ccc2oc(=O)ccc2c1 -0.22%
CCOc1cc(C2C3=C(CCCC3=O)NC3=C2C(=O)CCC3)cc(Br)c1OCC 0.37%
COc1ccc([N+](=O)[O-])cc1NC(=O)C1CC(Cl)=CCC1C(=O)O (stereo unspecified) 0.92%
Brc1cnc(NC2CCCCC2)nc1 1.03%
COc1cc(-c2coc3cc(O[C@@H]4O[C@H](CO)[C@@H](O)[C@H](O)[C@H]4O)c(OC)c(O)c3c2=O)cc(O)c1OC -0.2%
COc1ccc(OC)c(S(=O)(=O)Oc2ccc(Cl)c3cccnc23)c1 0.21%
O=C(NCCO)c1cnc(NC2CCN(Cc3ccccc3)CC2)s1 0.92%
COc1ccc(C=O)cc1OCc1ccc(F)cc1 -0.07%
C=C(C)CSc1nc2sc3c(c2c(=O)n1-c1ccc(OC)cc1)CC(C)(C)OC3 0.13%
COC(=O)C1=CN(Cc2ccc(Cl)cc2)C=C(C(=O)OC)C1c1cc(OC)c(O)c(OC)c1 0.02%
Nc1nc(NC(=O)/C=C/c2ccc(F)cc2)nn1-c1ccccc1 0.79%
COCCNc1nc2nonc2nc1N(C)Cc1ccncc1C 1.1%
CC(C)N1CCc2c(sc(NC(=O)Cc3ccccc3)c2C#N)C1 0.16%
CC(C)c1ccc(CN[C@H]2C[C@H]3C(=O)N[C@@H](COCc4ccccc4)C(=O)N3C2)cc1 0.67%
CC(C)n1c(Nc2ccc3ncccc3c2)nc2c(NC3CC3)ncnc21 -0.12%
Cc1ccc(/C=C2/C(=O)NC(=O)N(c3ccccc3)C2=O)cc1[N+](=O)[O-] 0%
CN(C)c1cccc(Nc2cc(C(=O)Nc3ccc(N4CCOCC4)cc3)ccn2)c1 -1.31%
O=C(Nc1ccc(N2CCCC2=O)cc1)c1cncc(Br)c1 0.8%
COc1cc(Nc2ccnc(Nc3ccc(N4CCOCC4)cc3)n2)cc(OC)c1OC 3.41%
COc1ccc(COC(=O)NNC(=O)c2cccc(Cl)c2)cc1 -0.17%
CCOC(=O)C(C(=O)c1ccccc1)C1(O)C(=O)c2ccccc2C1=O (stereo unspecified) -0.37%
CCC(CC)C(=O)N1CCN(Cc2nc3sc(C)c(C)c3c(=O)[nH]2)CC1 0.36%
CCC(=O)Nc1cc(C(=O)O)ccc1C 0.34%
CCOC(=O)c1[nH]c2ccc(OC)cc2c1NC(=O)CN(C)C 0.64%
COc1ccc(C2=NN(C(=O)c3cc(OC)c(OC)c(OC)c3)C(c3ccc(Cl)cc3)C2)cc1OC (stereo unspecified) 0.2%
Cc1ccc(N2C(=O)CC(NCCN3CCOCC3)C2=O)cc1 (stereo unspecified) 0.27%
c1cncc(Nc2nc(NC3CC3)c3ncn(C4CCCCC4)c3n2)c1 -0.06%
CCCCOC(=O)C1=C(C)NC2=C(C(=O)CCC2)C1c1cccc([N+](=O)[O-])c1 (stereo unspecified) -0.99%
CC(=O)Nc1ccc(NC(=O)c2ccc3nc(Br)sc3c2)cc1 -0.12%
O=C(COc1ccc([N+](=O)[O-])cc1)Nc1ccc2oc(-c3cccc(F)c3)nc2c1 0.23%
COCC(=O)Nc1c(I)c(C(=O)NCC(O)CO)c(I)c(C(=O)N(C)CC(O)CO)c1I (stereo unspecified) -0.27%
CCN(CC)C(=O)C1CCCN(c2ncc(C)c(NCc3cccc(C(F)(F)F)c3)n2)C1 (stereo unspecified) 1.13%
COc1ccc2nc(/C(C#N)=C\c3cc4c(cc3OC)OCO4)[nH]c2c1 0.91%
Cc1cc(Nc2ccc(F)cc2)n2cnnc2n1 1.15%
CN(Cc1ccccc1)C(=O)c1nc2ccc(-c3cn[nH]c3)cc2s1 0.57%
O=C(/C=C/c1ccccc1)c1ccccc1O -0.11%
COC(=O)Cn1ncc2c3ccccc3n(Cc3cccc(Cl)c3)c2c1=O 0.15%
COc1ccc(CCNC(=S)NCc2cc(C)n(C)n2)cc1OC -0.26%
O=C1/C(=C\c2ccccc2)C(N2CCOCC2)=NN1c1ccc([N+](=O)[O-])cc1 0.23%
CC12CCC(C(=O)NC3CCCCC3)(OC1=O)C2(C)C (stereo unspecified) 0.51%
CN(Cc1nc(-c2ccc3c(c2)OCO3)no1)C1CCCc2ccccc21 (stereo unspecified) 0.68%
COc1ccc(-c2noc(-c3ccccc3Cl)n2)cc1 -0.15%
Cc1ccc2c(c1)N(CC(=O)N1CCC(C)CC1)C(=O)c1cccnc1O2 0.11%
CC(/C=N\NC(=O)CSc1nc(C)cc(C)n1)=C\c1ccccc1 -1.7%
